Holding throughout (conditions): mRNA level, 48 h; actives raise or lower the signal
Read-out in assay [1]: Peroxisomal acyl-coenzyme A oxidase 1 (ACOX1) gene, ACOX1 (gene 51)
The assay can be described thus: LTEA_HepaRG_ACOX1: Life Technologies and Expression Analysis (LTEA) Assay for Peroxisomal acyl-coenzyme A oxidase 1 (ACOX1) gene using HepaRG (AID 2283467). The method in brief: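 HepaRG cells, plated 48 h then switched to serum-free induction medium, were exposed in duplicate for 48 h to 8-point half-log concentrations up to 100 uM in 0.5% DMSO. ACOX1 mRNA was measured by qRT-PCR, normalized to ACTB/GAPDH/POLR2A, and fitted bidirectionally versus DMSO.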

Read-out in assay [2]: Alkaline Phosphatase, Placental (ALPP) gene, ALPP (gene 250)
The assay can be described thus: LTEA_HepaRG_ALPP: Life Technologies and Expression Analysis (LTEA) Assay for Alkaline Phosphatase, Placental (ALPP) gene using HepaRG (AID 2283468). The method in brief:
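HepaRG cells plated 48 h, then exposed in duplicate for 48 h in serum-free induction medium to 8-point half-log series from 100 uM in 0.5% DMSO. ALPP mRNA by TaqMan qRT-PCR, normalized to ACTB/GAPDH/POLR2A; bidirectional fit versus DMSO.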

Read-out in assay [3]: Bcl-2 (BAD) gene, BAD (gene 572)
The assay can be described thus: LTEA_HepaRG_BAD: Life Technologies and Expression Analysis (LTEA) Assay for Bcl-2 (BAD) gene using HepaRG (AID 2283469). The method in brief: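 Differentiated HepaRG cells were exposed in duplicate in 0.5% DMSO for 48 h to eight-point half-log concentrations up to 100 uM. BAD mRNA was measured by Fluidigm TaqMan qRT-PCR, normalized to ACTB, GAPDH and POLR2A, and fitted bidirectionally against DMSO.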

Read-out in assay [4]: Bcl-2 (BAX) gene, BAX (gene 581)
Kind of assay: LTEA_HepaRG_BAX: Life Technologies and Expression Analysis (LTEA) Assay for Bcl-2 (BAX) gene using HepaRG (AID 2283470). The method in brief: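 HepaRG (human liver), 48 h exposure, duplicate wells. 8-pt curve, half-log from 100 uM, 0.5% DMSO. BAX transcript by TaqMan qRT-PCR; ACTB/GAPDH/POLR2A normalization; gain or loss vs DMSO baseline.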

Read-out in assay [5]: adenosine kinase (ADK) gene, ADK (gene 132)
The assay can be described thus: LTEA_HepaRG_ADK: Life Technologies and Expression Analysis (LTEA) Assay for adenosine kinase (ADK) gene using HepaRG (AID 2283471). Put shortly:
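HepaRG (human liver), 48 h chemical exposure, 8-pt half-log series, top 100 uM, 0.5% DMSO vehicle. Readout: ADK mRNA by qRT-PCR vs housekeeping genes; bidirectional curve fit relative to DMSO baseline.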

Read-out in assay [6]: Alpha-fetoprotein (AFP) gene, AFP (gene 174)
Kind of assay: LTEA_HepaRG_AFP: Life Technologies and Expression Analysis (LTEA) Assay for Alpha-fetoprotein (AFP) gene using HepaRG (AID 2283472). Put shortly:
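HepaRG, single lot; 48 h post-plating -> serum-free induction medium; cpd 8-pt, 100 uM top, half-log, 0.5% DMSO, duplicate, 48 h. RNA -> qRT-PCR AFP, norm ACTB/GAPDH/POLR2A. Bidirectional fit vs DMSO.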

Read-out in assay [7]: Apoptosis regulator Bcl-2 (Homo sapiens) (UniProt P10415)
Kind of assay: LTEA_HepaRG_BCL2: Life Technologies and Expression Analysis (LTEA) Assay for Bcl-2 gene using HepaRG (AID 2283475). The method in brief: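 HepaRG, plated 48 h then switched to serum-free induction medium; dosed 48 h, 8 conc. (max 100 uM, half-log steps), duplicate, 0.5% DMSO. Lysis in RLT, RNA isolated, TaqMan qRT-PCR for BCL2; ACTB/GAPDH/POLR2A normalisation; bidirectional fit vs DMSO.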

Read-out in assay [8]: Bcl-2 (BID) gene, BID (gene 637)
The assay can be described thus: LTEA_HepaRG_BID: Life Technologies and Expression Analysis (LTEA) Assay for Bcl-2 (BID) gene using HepaRG (AID 2283476). The method in brief: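 Transcript levels of BID, measured by qRT-PCR and normalized to three housekeeping genes, were fitted bidirectionally against DMSO controls. Cells were HepaRG, dosed 48 h at up to 100 uM.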

Read-out in a further assay: Caspase-3 (Homo sapiens) (UniProt P42574)
Kind of assay: LTEA_HepaRG_CASP3: Life Technologies and Expression Analysis (LTEA) Assay for cysteine-aspartic acid protease (CASP3) using HepaRG (AID 2283477). The method in brief: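 Differentiated HepaRG cells, plated 48 h, were treated in duplicate in serum-free induction medium for 48 h with eight half-log concentrations up to 100 uM in 0.5% DMSO. CASP3 mRNA measured by qRT-PCR, normalized to ACTB, GAPDH, POLR2A.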

Read-out in assay [9]: Cytochrome P450 (CYP24A1), CYP24A1 (gene 1591)
The assay can be described thus: LTEA_HepaRG_CYP24A1: Life Technologies and Expression Analysis (LTEA) Assay for Cytochrome P450 (CYP24A1) using HepaRG (AID 2283478). The method in brief:
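HepaRG cells plated 48 h, then exposed in duplicate in serum-free induction medium for 48 h to 8-point half-log series from 100 uM in 0.5% DMSO. CYP24A1 mRNA by Fluidigm qRT-PCR, normalized to ACTB, GAPDH, POLR2A; bidirectional fit versus DMSO.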

Read-out in assay [10]: Cytochrome P450 (CYP1A2), CYP1A2 (gene 1544)
The assay can be described thus: LTEA_HepaRG_CYP1A2: Life Technologies and Expression Analysis (LTEA) Assay for Cytochrome P450 (CYP1A2) using HepaRG (AID 2283479). The method in brief:
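Differentiated human HepaRG cells in serum-free induction medium exposed 48 hours in duplicate to 8 half-log concentrations from 100 uM, 0.5% DMSO. CYP1A2 mRNA quantified by qRT-PCR, normalized to ACTB, GAPDH and POLR2A; bidirectional fitting versus DMSO.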

Read-out in assay [11]: cysteine-aspartic acid protease (CASP8), CASP8 (gene 841)
The assay can be described thus: LTEA_HepaRG_CASP8: Life Technologies and Expression Analysis (LTEA) Assay for cysteine-aspartic acid protease (CASP8) using HepaRG (AID 2283480). Put shortly: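 Differentiated HepaRG cells in serum-free induction medium, 48 h exposure, eight-point half-log series from 100 uM in 0.5% DMSO, duplicates. CASP8 mRNA by qRT-PCR, normalized to ACTB, GAPDH, POLR2A; bidirectional fit versus DMSO.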

Read-out in assay [12]: Cytochrome P450 (CYP2B6), CYP2B6 (gene 1555)
Kind of assay: LTEA_HepaRG_CYP2B6: Life Technologies and Expression Analysis (LTEA) Assay for Cytochrome P450 (CYP2B6) using HepaRG (AID 2283481). Put shortly: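 Differentiated human HepaRG cells in serum-free induction medium, dosed in duplicate for 48 h over 8 half-log concentrations topping at 100 uM (0.5% DMSO). CYP2B6 mRNA measured by TaqMan qRT-PCR, normalized to ACTB, GAPDH, POLR2A; bidirectional fit versus DMSO.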

Read-out in assay [13]: Cytochrome P450 2C19 (Homo sapiens) (UniProt P33261)
Kind of assay: LTEA_HepaRG_CYP2C19: Life Technologies and Expression Analysis (LTEA) Assay for CYP2C19 using HepaRG (AID 2283482). The method in brief:
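Differentiated HepaRG cells in serum-free induction medium exposed 48 h in duplicate, 8 concentrations from 100 uM by half-log steps in 0.5% DMSO. CYP2C19 mRNA measured by TaqMan qRT-PCR, normalized to ACTB, GAPDH, POLR2A. Bidirectional fit versus DMSO.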

Read-out in the next assay: CYP2C8 (gene 1558)
The assay can be described thus: LTEA_HepaRG_CYP2C8: Life Technologies and Expression Analysis (LTEA) Assay for CYP2C8 using HepaRG (AID 2283483). Put shortly: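 Differentiated HepaRG cells in serum-free induction medium exposed 48 h in duplicate to 8 half-log concentrations from 100 uM in 0.5% DMSO. CYP2C8 mRNA by qRT-PCR normalized to ACTB, GAPDH, POLR2A; bidirectional fit versus DMSO.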

Read-out in the next assay: CYP2C9 (gene 1559)
Kind of assay: LTEA_HepaRG_CYP2C9: Life Technologies and Expression Analysis (LTEA) Assay for CYP2C9 using HepaRG (AID 2283484). The method in brief:
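Differentiated human HepaRG cells in serum-free induction medium were exposed 48 h to chemicals in 8-point half-log series from 100 uM (0.5% DMSO), in duplicate. CYP2C9 mRNA was measured by qRT-PCR, normalized to ACTB/GAPDH/POLR2A, with bidirectional fitting versus DMSO.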

Read-out in assay [14]: Apolipoprotein A-V (APOA5) gene, APOA5 (gene 116519)
The assay can be described thus: LTEA_HepaRG_APOA5: Life Technologies and Expression Analysis (LTEA) Assay for Apolipoprotein A-V (APOA5) gene using HepaRG (AID 2283474). The method in brief: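 Differentiated HepaRG cells in serum-free induction medium, exposed 48 h in duplicate to eight half-log concentrations topping at 100 uM (0.5% DMSO). APOA5 mRNA by Fluidigm TaqMan qRT-PCR, normalized to ACTB, GAPDH and POLR2A; bidirectional fit versus DMSO.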

Calls of active or inactive are those of the source. How the source made its calls: active means hit-call score of the fitted dose curve at least 0.9, where 1 is the maximum; inactive means score below 0.9.

Chain of Cytochrome P450 2C19 (Homo sapiens) (P33261 whole entry, looked up): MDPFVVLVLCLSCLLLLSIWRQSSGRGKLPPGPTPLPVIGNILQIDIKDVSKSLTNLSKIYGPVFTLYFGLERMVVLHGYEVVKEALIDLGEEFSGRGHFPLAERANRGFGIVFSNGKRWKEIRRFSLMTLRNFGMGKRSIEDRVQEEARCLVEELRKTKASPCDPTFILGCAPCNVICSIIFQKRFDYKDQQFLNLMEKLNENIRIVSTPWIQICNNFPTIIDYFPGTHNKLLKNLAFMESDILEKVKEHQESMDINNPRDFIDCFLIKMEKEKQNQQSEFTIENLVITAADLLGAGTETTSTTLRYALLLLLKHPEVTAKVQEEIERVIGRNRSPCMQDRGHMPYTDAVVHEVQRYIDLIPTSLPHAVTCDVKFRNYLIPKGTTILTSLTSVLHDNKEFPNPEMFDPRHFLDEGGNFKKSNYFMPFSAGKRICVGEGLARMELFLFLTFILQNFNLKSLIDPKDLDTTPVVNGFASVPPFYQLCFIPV
Chain of Caspase-3 (Homo sapiens) (P42574 whole entry, looked up): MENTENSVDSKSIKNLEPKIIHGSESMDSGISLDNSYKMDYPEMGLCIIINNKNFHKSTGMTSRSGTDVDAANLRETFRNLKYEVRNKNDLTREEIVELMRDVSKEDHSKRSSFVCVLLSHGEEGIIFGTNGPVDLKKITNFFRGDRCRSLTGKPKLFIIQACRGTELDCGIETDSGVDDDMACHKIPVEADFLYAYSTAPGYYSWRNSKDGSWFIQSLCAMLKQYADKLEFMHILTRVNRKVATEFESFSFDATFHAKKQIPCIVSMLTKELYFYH
Chain of Apoptosis regulator Bcl-2 (Homo sapiens) (P10415 whole entry, looked up): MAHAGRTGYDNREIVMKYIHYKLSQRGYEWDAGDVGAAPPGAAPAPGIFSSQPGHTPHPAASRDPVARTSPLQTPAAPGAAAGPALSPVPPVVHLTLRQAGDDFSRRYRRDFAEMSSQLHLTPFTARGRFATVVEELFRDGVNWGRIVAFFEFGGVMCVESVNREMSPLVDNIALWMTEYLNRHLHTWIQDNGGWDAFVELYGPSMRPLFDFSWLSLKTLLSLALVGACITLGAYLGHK

As for `COC(=O)N(OC)c1ccccc1COc1ccn(-c2ccc(Cl)cc2)n1`, the concentration at half-maximal activity (AC50) was 77.8 µM (active) in [1]; 66.7 µM (active) in assay [4]; 77.8 µM (active) in assay [5]; 24.9 µM (active) in [6]; 89.9 µM (active) in assay [7]; 75.3 µM (active) in [8]. Besides, the AC50 with Caspase-3 (Homo sapiens) was 79.5 µM (active); in [10], 12.4 µM (active); in [11] it was 80.1 µM (active); in [12] it was 78.1 µM (active); in assay [13], 77.8 µM (active); in the assay with CYP2C8 (gene 1558), 77.9 µM (active). Moreover, the concentration at half-maximal activity (AC50) with CYP2C9 (gene 1559) is 74.7 µM (active). For the same molecule, the molecule was classed as inactive in [2], in assay [3] and in assay [9].
In the case of `CCOC(=O)C(Cl)Cc1cc(-n2nc(C)n(C(F)F)c2=O)c(F)cc1Cl` (stereo not given), the result in assay [1], in assay [2], in assay [3], in assay [4], in assay [5] and in assay [6] was inactive. In addition, the molecule was called inactive (in assay [14]; in [7]; in [8]; in the assay with Caspase-3 (Homo sapiens); in assay [9]; in assay [10]). The molecule was classed as inactive in [11]. Also, the half-maximal activity concentration (AC50) in [12] is 50 µM (active); in assay [13], 41.1 µM (active); with CYP2C8 (gene 1558), 23.3 µM (active); in the assay with CYP2C9 (gene 1559), 25.5 µM (active).
As to `CN(C)C(=S)SSC(=S)N(C)C`, the molecule was called inactive in assay [1], in assay [2], in assay [3], in [4], in assay [5] and in assay [6]. The molecule was called inactive (in [7]; in assay [8]; with Caspase-3 (Homo sapiens); in assay [9]; in [10]; in assay [11]). In addition, the molecule was classed as inactive (in assay [13]; with CYP2C8 (gene 1558); in the assay with CYP2C9 (gene 1559)). Moreover, the concentration at half-maximal activity (AC50) in assay [12] was 50 µM (active).
As for `CCOC(=O)CC(SP(=S)(OC)OC)C(=O)OCC` (stereo not given), the call in assay [1], in assay [2], in [3], in assay [4], in [5] and in assay [6] was inactive. Also, the result (in [7]; in assay [8]; with Caspase-3 (Homo sapiens); in [9]; in assay [11]; in assay [13]) was inactive. Further, the outcome in the assay with CYP2C8 (gene 1558) and with CYP2C9 (gene 1559) was inactive. For the same molecule, the AC50 is 13.8 µM (active) in assay [10] and 50 µM (active) in assay [12].

For orientation: AC50 means the midpoint of the concentration-response curve, whichever way the signal moves.

Source of the values: PubChem BioAssay (EPA / NIEHS).
